Structures are written as SMILES. Screen size: about 2,400 compounds; about 220 (9.2%) were called active. Many of the other results were omitted from the sample, so actives are more common in it than they were. A number with no mark means an inactive call.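 The calls were made as follows: active = signal change above the mean of dofetilide-free buffer controls plus 3 SD, so a positive margin; inactive = the rest.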

The experiment is described as follows: thallium signal changes without hERG – cell-based, CHO-K1 parental line, FluxOR thallium flux, counter-screen for hERG block protection project, confirmation (AID 1839).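 Also: compounds applied alone with no dofetilide to cells lacking hERG.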 Particulars: CHO-K1 parental cells, FluxOR thallium flux fluorescence; at 10 µM.
For the compound `O=c1c2cc(Br)ccc2nc(-c2cccc(Cl)c2)n1O`, the signal change vs control minus 3*SD hit threshold (margin above threshold, higher = more increase) is 45.7% (active).
For `COc1ccc(NC(=O)CNC(=O)c2cccs2)cc1Cl` the value was -23.5%; for `CC(=O)c1ccc(S(=O)(=O)NCc2ccc(C(=O)N(C)CC(=O)Nc3cccc(F)c3)cc2)cc1`, -20.8%.
Take `O=C(NC(=S)Nc1ccccc1F)c1ccc(Br)o1`: the signal change vs control minus 3*SD hit threshold (margin above threshold, higher = more increase) was 23% (active).
For `CCCCOC(=O)Cn1c2ccc(OC)cc2c2nc3ccccc3nc21` the value was -28.3%.
In the case of `CS(=O)(=O)N1CCN(c2ccccc2NC(=O)Nc2cccc(Cl)c2)CC1`, the signal change vs control minus 3*SD hit threshold (margin above threshold, higher = more increase) is -32.6%.
Then `CCc1ccc(/C=C/C(=O)c2cc(Br)ccc(=O)c2O)cc1`, with -23.5%; and `CCOc1ccc2nc(/N=C/c3c(C)[nH]n(-c4ccc(C)cc4)c3=O)sc2c1`, with 33.5% (active).
For `O=c1c2cc(Cl)ccc2nc(-c2ccc(Cl)c(Cl)c2)n1O` the value was 62.4% (active); for `Cc1sc2nc(C(C)C)nc(SCC(=O)NCc3ccco3)c2c1C`, -12.6%; for `Cc1ccc(C(=O)NNC(=S)NC(=O)c2ccc(Cl)cc2)cc1`, -46.2%.
As for `CC(NC(=S)NC1CCCCC1)c1ccccc1` (stereo not drawn), the signal change vs control minus 3*SD hit threshold (margin above threshold, higher = more increase) is -19.6%.
For `CC(Oc1ccc(Cl)cc1Cl)C(=O)NC(=S)N1CCc2ccccc21` (stereo not drawn), the signal change vs control minus 3*SD hit threshold (margin above threshold, higher = more increase) was -7.9%.
In the case of `CSC(=S)N/N=C/c1ccc(Br)cc1`, the signal change vs control minus 3*SD hit threshold (margin above threshold, higher = more increase) is -17.6%.
For `COc1cccc(C(=O)/C=C/Nc2ccc(S(=O)(=O)Nc3cnc4ccccc4n3)cc2)c1` the value was -33.7%; for `O=C(Nc1ccc(-c2csc(Nc3cccc(C(F)(F)F)c3)n2)cc1)c1ccccc1`, -35.7%.
In the case of `S=c1[nH]c2ccc(Cl)cc2s1`, the signal change vs control minus 3*SD hit threshold (margin above threshold, higher = more increase) is 36.9% (active).
Then `CC(C)COn1c(=S)[nH]c2ccccc2c1=O`, with -10.2%.
For `C=CCc1cccc(C2Nc3ccccc3C(=O)N2O)c1O` (stereo not drawn) the value was -26.4%.
On to `CC(=O)Nc1ccc(S(=O)(=O)NC2(C(F)(F)F)C(=O)Nc3c2c(=O)[nH]c(=O)n3C)cc1` (stereo not drawn), for which the signal change vs control minus 3*SD hit threshold (margin above threshold, higher = more increase) was -24.3%.
With `COc1ccccc1C(=O)NNC(=S)NC(=O)c1sc2ccccc2c1Cl`, the signal change vs control minus 3*SD hit threshold (margin above threshold, higher = more increase) is -27.2%.
For the compound `N=C1C(=O)OCC1c1cc(Cl)ccc1NC(=O)Nc1ccccc1` (stereo not drawn), the signal change vs control minus 3*SD hit threshold (margin above threshold, higher = more increase) is -31.4%.
Then `CCOC(=O)c1c(-c2ccc(C)o2)csc1NC(=S)NC(=O)N(C)C`, with -14.3%; and `COc1ccc(C(=O)CC(=O)C(=O)Nc2ccccc2C(F)(F)F)cc1`, with -24.1%; and `CCc1ccc2nc(NC(=O)c3cc(C)on3)sc2c1`, with -21.2%.
For `CCN(Cc1ccccc1)C(=S)NC(=O)c1ccccc1Br` the value was 27% (active); for `Cc1ccccc1NC(=S)NC(=O)c1cc(-c2ccccc2)nc2ccccc12`, -15.1%.
As to `CC1CCN(C(=S)NC(=O)c2ccc(C(C)(C)C)cc2)CC1`, the signal change vs control minus 3*SD hit threshold (margin above threshold, higher = more increase) is -18%.
On to `O=C(NC(=S)Nc1nc(-c2ccccc2)cs1)c1ccco1`, for which the signal change vs control minus 3*SD hit threshold (margin above threshold, higher = more increase) is -21.2%.
For `CC1CCCCC1NC(=S)NC(=O)c1cccs1` (stereo not drawn), the signal change vs control minus 3*SD hit threshold (margin above threshold, higher = more increase) was 3.7% (active).
Turning to `CCCCC1C2=C(CCCC2=O)OC2=C1C(=O)CCC2`, the signal change vs control minus 3*SD hit threshold (margin above threshold, higher = more increase) was -34.5%.
For `O=C(NC(=S)NCCc1ccc(Cl)cc1)c1ccco1` the value was -21.7%; for `O=C(CCc1ccccc1Cl)Nc1ccc(S(=O)(=O)N2CCOCC2)cc1`, -31.3%.
With `Cc1ccc(Cn2nnc3c(=O)n(CC(=O)N4CCCc5ccccc54)cnc32)cc1`, the signal change vs control minus 3*SD hit threshold (margin above threshold, higher = more increase) was -24.6%.
As to `COCC1CCCN(C(=O)c2ccc3oc(C(C)C)nc3c2)C1` (stereo not drawn), the signal change vs control minus 3*SD hit threshold (margin above threshold, higher = more increase) is -17.8%.
Then `CCOC(=O)c1c(-c2ccccc2)csc1NC(=S)NC`, with -10.9%.
For `S=c1[nH]c(-c2ccc(Cl)cc2)cs1`, the signal change vs control minus 3*SD hit threshold (margin above threshold, higher = more increase) was 61.6% (active).
Take `Cc1ccc(NC(=O)C2C3CCC(O3)C2C(=O)O)cc1C` (stereo not drawn): the signal change vs control minus 3*SD hit threshold (margin above threshold, higher = more increase) is -26%.
On to `CCOP(=O)(OCC)C(NC(=O)c1ccc(OC)c(OC)c1)c1ccccc1` (stereo not drawn), for which the signal change vs control minus 3*SD hit threshold (margin above threshold, higher = more increase) was -21.4%.
`Cc1nnc2ccc(-c3cccc(NC(=O)c4ccc(Cl)nc4)c3)nn12`: the signal change vs control minus 3*SD hit threshold (margin above threshold, higher = more increase) is -41.7%.
Take `CN(C(=O)c1ccc(Cl)c(S(=O)(=O)N2CCOCC2)c1)c1ccccc1C(=O)O`: the signal change vs control minus 3*SD hit threshold (margin above threshold, higher = more increase) is -13.3%.
`COc1ccc(S(=O)(=O)N2CCN(C(=O)CNC(=O)c3ccc4c(c3)OCO4)CC2)cc1`: the signal change vs control minus 3*SD hit threshold (margin above threshold, higher = more increase) was -26.4%.
Then `CCCCN1C(=O)/C(=C2/Sc3ccc(Cl)cc3N2CC)SC1=S`, with -39.8%; and `Cc1ccccc1Cn1nc(C)c(NC(=O)c2ccccc2)c1C`, with 11.5% (active); and `O=C(CC1CCCC1)Nc1ccc2c(c1)CCC2`, with -18.5%.
With `CCCCCOc1ccc(C2C(C(C)=O)=C(C)Nc3ncnn32)cc1OC` (stereo not drawn), the signal change vs control minus 3*SD hit threshold (margin above threshold, higher = more increase) is -35.5%.
For `CC1CCc2c(sc3[nH]c(=S)n(C)c(=O)c23)C1` (stereo not drawn), the signal change vs control minus 3*SD hit threshold (margin above threshold, higher = more increase) is 23.8% (active).
Take `CN(C)/C=C/C(=O)c1ccc(Cl)cc1Cl`: the signal change vs control minus 3*SD hit threshold (margin above threshold, higher = more increase) is -23.8%.
As to `COc1ccc(C)cc1NC(=O)Nc1ccc(C(=O)N2CCCC2)cc1`, the signal change vs control minus 3*SD hit threshold (margin above threshold, higher = more increase) was -20.5%.
Consider `CCn1ncc(Cl)c1C(=O)NC(=S)Nc1ccccc1Br`, for which the signal change vs control minus 3*SD hit threshold (margin above threshold, higher = more increase) is -0.1%.
Then `CCOC(=O)c1c(NC(=S)NC)sc2c1CCCC2`, with -11%.
As for `COc1ccc(OC)c(NC(=O)C(=O)NNC(=O)C23CC4CC(CC(C4)C2)C3)c1`, the signal change vs control minus 3*SD hit threshold (margin above threshold, higher = more increase) is 42.5% (active).
Consider `COc1ccc(NC(=O)c2cn(-c3ccccc3)nc2-c2ccncc2)cc1`, for which the signal change vs control minus 3*SD hit threshold (margin above threshold, higher = more increase) was -28.9%.

Values taken from PubChem BioAssay AID1839 (Johns Hopkins Ion Channel Center, 2009).
